According to PubChem BioAssay (EPA / NIEHS):
Results filed as inconclusive are left out. Active and inactive are the calls of the source. The calls were made as follows: active = hit-call score of the fitted dose curve at least 0.9, where 1 is the maximum; inconclusive = response in the unintended direction; inactive = score below 0.9.

tested on: frog Estrogen Receptor (ESR1), gene 398734; assay: ATG_frER1_XSP1: Attagene TRANS-FACTORIAL Multi-Species (XSP1) HepG2 Assay for frog Estrogen Receptor (ESR1) (AID 2283777)
Method in brief: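 HepG2 cells transiently transfected with GAL4-UAS reporter units and frog ER–Gal4 chimera were dosed for 24 h with 3 nM 6-alpha-fluorotestosterone present. Reporter mRNA was measured by RT-PCR and capillary electrophoresis; gain of signal fitted versus DMSO.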

Compound | AC50 | outcome
CCCN(CCC)c1c([N+](=O)[O-])cc(C(F)(F)F)cc1[N+](=O)[O-] | 7.74 µM (active) | 
Oc1cc(Cl)ccc1Oc1ccc(Cl)cc1Cl |  | inactive
O=S1OCC2C(CO1)C1(Cl)C(Cl)=C(Cl)C2(Cl)C1(Cl)Cl (stereo unspecified) |  | inactive
CC1(C)C(C=C(Cl)Cl)C1C(=O)OC(C#N)c1ccc(F)c(Oc2ccccc2)c1 (stereo unspecified) | 13.9 µM (active) | 
O=S(=O)(O)C(F)(F)C(F)(F)C(F)(F)C(F)(F)C(F)(F)C(F)(F)C(F)(F)C(F)(F)F | 84 µM (active) | 
COP(=S)(OC)Oc1ccc(SC)c(C)c1 | 5.04 µM (active) | 
Oc1ccc(Cl)cc1Cc1ccccc1 | 2.63 µM (active) | 

tested on: zebrafish Estrogen Receptor (ESR2A), gene 317734; assay: ATG_zfER2a_XSP1: Attagene TRANS-FACTORIAL Multi-Species (XSP1) HepG2 Assay for zebrafish Estrogen Receptor (ESR2A) (AID 2283778)
Method in brief: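 Reporter transcripts were quantified by RT-PCR, 6-FAM labelling, HpaI digestion and capillary electrophoresis after 24 h dosing. The cells were HepG2 transiently carrying a zebrafish ER2a–Gal4 construct plus multiplexed UAS reporters; medium contained 3 nM 6-alpha-fluorotestosterone.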

Compound | AC50 | outcome
Oc1cc(Cl)ccc1Oc1ccc(Cl)cc1Cl | 4.96 µM (active) | 
CC1(C)C(C=C(Cl)Cl)C1C(=O)OC(C#N)c1ccc(F)c(Oc2ccccc2)c1 (stereo unspecified) |  | inactive
COP(=S)(OC)Oc1ccc(SC)c(C)c1 | 45.9 µM (active) | 
Oc1ccc(Cl)cc1Cc1ccccc1 |  | inactive
